DT40 TDP1 no CPT: qHTS for Inhibitors of human tyrosyl-DNA phosphodiesterase 1 (TDP1): qHTS in cells in absence of CPT | Potency, µM (doses to about 46.2 µM), most hits filed as inhibitors | 15% of 420,000 active | DT40 Tdp1-/- hTDP1 cells, no CPT, ATP luminescence, 48 h; further: nearly all actives have a fitted effect of over 55% in size
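Growth of hTDP1-complemented DT40 Tdp1-knockout cells is measured by ATP luminescence after at least 48 hr compound exposure at 37 °C, with DMSO substituting for the 20 nM CPT used in the parallel screen.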
KB-V1 MDR tox: qHTS assay for MDR1-selective chemotherapeutics: Primary screen using the drug-selected MDR subline cells KB-V1; KB-V1 MDR cells viability, CellTiter-Glo, 72 h; Potency, µM (top dose mostly 46.1 µM), usual class: cytotoxic; 3.4% of 400,000 active; further: nearly all actives have a fitted effect of over 60% in size
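Following 72 h at 37 degrees C with compound, KB-V1 cell viability was read by CellTiter-Glo luminescence, medium being phenol-red-free DMEM plus 10% FBS; concentration-response parameters came from normalized, curve-fitted qHTS data.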
DT40 TDP1 CPT: qHTS for Inhibitors of human tyrosyl-DNA phosphodiesterase 1 (TDP1): qHTS in cells in presence of CPT; chicken DT40 Tdp1-/-;hTDP1 cells + 20 nM CPT, ATP luminescence, 48 h; 12% of 420,000 active; Potency, µM (titrated, usually from 46.2 µM), most hits filed as inhibitors; further: nearly all actives have a fitted effect of over 55% in size
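Chicken DT40 Tdp1-/- cells complemented with human TDP1, 400 cells/well, exposed to compounds plus 20 nM camptothecin for at least 48 h at 37 C; viability read as ATP content by CellTiter-Glo luminescence.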
KB-3-1 cytotox: qHTS assay for MDR1-selective chemotherapeutics: Primary screen using the parental adenocarcinoma cell KB-3-1 | AID 1347075, 2019 | Potency, µM (top dose mostly 46.1 µM), usual class: cytotoxic | KB-3-1 viability, CellTiter-Glo ATP luminescence, 72 h | 1.4% of 400,000 active; further: nearly all actives have a fitted effect of over 60% in size
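72 h, 37 °C compound treatment of KB-3-1 parental cells; CellTiter-Glo added, 10 min, luminescence read. Data corrected against DMSO-only plates and normalized before curve fitting.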
HT1080-NT tox: qHTS for induction of synthetic lethality in tumor cells producing 2HG: qHTS for the HT-1080-NT fibrosarcoma cell line; AID 686970, 2013; HT-1080-NT fibrosarcoma viability, CellTiter-Glo ATP luminescence, 48 h; 1.6% of 360,000 active; Potency, µM (series often up to 46.1 µM), usual class: cytotoxic;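 further: NT is the 2HG producing partner of a matched IDH1 knockdown line; nearly all actives have a fitted effect of over 55% in size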
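Luminescent CellTiter-Glo readout after 48 hours of compound exposure at 37 degrees C defined viability of HT-1080-NT cells. Activity was normalized to DMSO wells and cell-free media wells; concentration-response curves were fitted and assigned curve classes.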
HT1080 IDH1KD tx: qHTS for induction of synthetic lethality in tumor cells producing 2HG: qHTS for the HT-1080-IDH1KD cell line; Potency, µM (doses to about 46.1 µM), hits mostly cytotoxic; AID 686971, 2013; HT-1080 IDH1 knockdown viability, ATP luminescence, 48 h; 2% of 360,000 active
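HT-1080-IDH1KD cells (IDH1 knocked down), 750/well in RPMI with 5% FBS, treated with compound 48 h at 37 degrees C. Viability by CellTiter-Glo luminescence, normalised to DMSO and no-cell wells; concentration-response curves classed.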
Each line names hits and unclear results; the compound was inactive in the other large screens. Only some compounds are listed: those with a hit (about 19% of all), similar ones and a draw of the others. The call rests on the fitted dose curve; in most records, active means well fitted curve in the direction sought with a large enough effect; inconclusive means small, poorly fitted or top-dose-only effect, or another doubt; inactive means no such curve, though single readings can be large; an effect the other way counts as inactive or inconclusive.

COc1ccc(Cl)cc1NC(=O)CN1C(=O)CSc2ccc(S(=O)(=O)N3CCCC3)cc21	DT40 TDP1 no CPT 23µM, DT40 TDP1 CPT 16µM (no result: KB-V1 MDR tox, KB-3-1 cytotox, HT1080-NT tox, HT1080 IDH1KD tx)
Cc1ccc(OCCN2CCN(C(=O)CCC(=O)Nc3nnc(CC(C)C)s3)CC2)cc1	DT40 TDP1 no CPT 10µM, KB-V1 MDR tox 8.2µM, DT40 TDP1 CPT inconclusive, KB-3-1 cytotox inconclusive, HT1080-NT tox inconclusive, HT1080 IDH1KD tx 9.2µM
CCOC(=O)Nc1ccc2c(CNC(C)c3ccccc3OC)cc(=O)oc2c1 (stereo unspecified)	DT40 TDP1 no CPT 23µM, DT40 TDP1 CPT inconclusive
O=C(NC1CC1)c1ccc2sc([C@H]3C[C@H](O)[C@@H](CO)O3)nc2c1	HT1080-NT tox inconclusive
COCCn1c(N)c(N(Cc2ccccc2)C(=O)c2cc3ccccc3o2)c(=O)[nH]c1=O	none
Cc1ccc(NC(=O)NC2CC(=O)N(c3ccc4c(c3)OCCO4)C2)c(C)c1 (stereo unspecified)	none
O=C(NCc1ccccc1)C(c1ccc(-c2ccccc2)cc1)n1c(=O)c(-c2cc3ccccc3[nH]2)nc2ccccc21 (stereo unspecified)	DT40 TDP1 no CPT 14.6µM, DT40 TDP1 CPT inconclusive
CN(C(=O)c1ccc(S(=O)(=O)N2CCCCC2)cc1)C1CCS(=O)(=O)C1 (stereo unspecified)	none
Cc1cc(C)n(-c2nc3ccccc3c(=O)n2OCC(=O)OCc2ccccc2)n1	DT40 TDP1 no CPT 5.8µM, DT40 TDP1 CPT 5.8µM, KB-3-1 cytotox 23.1µM, HT1080-NT tox inconclusive, HT1080 IDH1KD tx inconclusive
C=CCNC(=O)C(=O)NCCOc1ccccc1Cl	DT40 TDP1 no CPT inconclusive, DT40 TDP1 CPT 12µM, KB-3-1 cytotox 7.3µM, HT1080-NT tox inconclusive, HT1080 IDH1KD tx inconclusive
Cc1cc(N2CCC(C(=O)Nc3ccc(F)cc3C)CC2)n2nc(C)c(-c3ccc(Cl)cc3)c2n1	DT40 TDP1 CPT inconclusive (no result: HT1080-NT tox, HT1080 IDH1KD tx)
COC(=O)CC1Oc2ccc(C)cc2NC1=O (stereo unspecified)	none
O=C1[C@@H]2Cc3ccccc3CN2C(=O)N1c1cccc(F)c1	none
Cc1cc(C)cc(NC(=O)CSc2ccc(-c3ccccn3)nn2)c1	DT40 TDP1 no CPT inconclusive, KB-V1 MDR tox inconclusive, DT40 TDP1 CPT 16µM, HT1080-NT tox inconclusive, HT1080 IDH1KD tx inconclusive
CN(C(=O)c1ccc(NC(=O)Cc2ccc(NC(=O)C3CCN(C(=O)CCc4ccccc4)CC3)cc2)cc1)C1CC1	DT40 TDP1 no CPT 18µM, DT40 TDP1 CPT 26µM
CCOC(=O)C1=C(CS(=O)(=O)c2ccc(C(C)(C)C)cc2)NC(=O)NC1c1cccc(OC)c1 (stereo unspecified)	DT40 TDP1 no CPT 16µM, DT40 TDP1 CPT 16µM (no result: HT1080-NT tox, HT1080 IDH1KD tx)
CCOC(=O)C1=CCN(S(=O)(=O)c2ccc(C)cc2)C1c1cccc(C)c1 (stereo unspecified)	DT40 TDP1 no CPT 18µM, KB-V1 MDR tox inconclusive, DT40 TDP1 CPT inconclusive, HT1080 IDH1KD tx inconclusive
O=C(c1ccc([N+](=O)[O-])cc1)N1CCN(c2ncc(Br)cn2)CC1	DT40 TDP1 no CPT inconclusive, DT40 TDP1 CPT inconclusive
COC(=O)[C@]12CCCCC=C1N(CCC1=CCCCC1)C(=O)[C@H](CC(=O)NCCCCc1ccccc1)C2	DT40 TDP1 no CPT 18µM, DT40 TDP1 CPT inconclusive, KB-3-1 cytotox inconclusive, HT1080-NT tox inconclusive, HT1080 IDH1KD tx inconclusive
Cc1ccc(NC(=S)/N=C(\N)Nc2nc(C)c3ccccc3n2)cc1C	DT40 TDP1 no CPT inconclusive, KB-V1 MDR tox inconclusive, DT40 TDP1 CPT inconclusive, KB-3-1 cytotox inconclusive
Fc1ccccc1-c1nc2ccccc2[nH]1	none
COc1cc(C=C2C(=O)C=CC2=O)ccc1O	DT40 TDP1 no CPT 0.26µM, DT40 TDP1 CPT 0.16µM, KB-3-1 cytotox 21µM, HT1080-NT tox 15µM, HT1080 IDH1KD tx 23µM
Cc1nn(Cc2ccc(C(=O)NN)cc2)c(C)c1Cl	HT1080 IDH1KD tx inconclusive
O=C(CSc1ccc([N+](=O)[O-])cc1)Nc1cccc(S(=O)(=O)Nc2ccccc2F)c1	DT40 TDP1 no CPT inconclusive, DT40 TDP1 CPT 9.2µM
Cc1cc(C)c2cccc(NC(=S)NC(=O)c3ccccc3)c2n1	DT40 TDP1 no CPT 13µM, KB-V1 MDR tox inconclusive, DT40 TDP1 CPT 16µM, HT1080-NT tox 2.5µM, HT1080 IDH1KD tx 2.8µM
O=C1CCC/C=C\C[C@@H](CC(=O)N(CCO)Cc2ccccc2)C(=O)N[C@H](c2ccccc2)CO1	none
